According to PubChem BioAssay (Tox21):
Inconclusive results are not listed. A call without a number means that no potency is given here. A structure can be active in one record and inactive in another. Calls of active or inactive are those of the source. The call rests on the fitted dose curve.

What was measured:
[1] = target: Acetylcholinesterase (Homo sapiens) (UniProt P22303); test: Acetylcholinesterase (AChE) small molecule antagonists: colormetric cell-based qHTS assay (AID 1347395); further: nearly all actives have a fitted effect of over 30% in size; further: potency means the concentration at half of the fitted maximal effect
Sequence of Acetylcholinesterase (Homo sapiens) (P22303 whole entry, looked up): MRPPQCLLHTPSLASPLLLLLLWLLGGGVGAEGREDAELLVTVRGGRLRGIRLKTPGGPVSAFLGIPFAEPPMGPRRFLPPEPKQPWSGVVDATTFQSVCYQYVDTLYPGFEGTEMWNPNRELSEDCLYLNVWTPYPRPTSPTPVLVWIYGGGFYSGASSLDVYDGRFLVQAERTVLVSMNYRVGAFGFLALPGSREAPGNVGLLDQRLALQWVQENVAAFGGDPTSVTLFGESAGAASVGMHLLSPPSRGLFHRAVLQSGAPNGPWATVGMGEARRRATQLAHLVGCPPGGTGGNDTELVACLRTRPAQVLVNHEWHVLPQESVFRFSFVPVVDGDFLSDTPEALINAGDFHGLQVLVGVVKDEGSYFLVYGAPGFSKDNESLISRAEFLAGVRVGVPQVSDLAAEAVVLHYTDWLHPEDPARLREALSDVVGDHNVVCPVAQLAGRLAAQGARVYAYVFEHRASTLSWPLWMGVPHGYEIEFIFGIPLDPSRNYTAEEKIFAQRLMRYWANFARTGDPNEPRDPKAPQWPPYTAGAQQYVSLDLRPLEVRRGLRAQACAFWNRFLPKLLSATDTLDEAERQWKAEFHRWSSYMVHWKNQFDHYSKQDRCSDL
In short: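 Cells (SH-SY5Y, 2,000 per well) are seeded and left overnight at 37 C. Compound is added for 30 min, then DTNB and acetylthiocholine for a further 90 min at 37 C before absorbance-based thiocholine detection.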

[2] = target: Acetylcholinesterase (Homo sapiens) (UniProt P22303); test: Acetylcholinesterase (AChE) small molecule antagonists: enzyme-based qHTS assay (AID 1347397); settings: Potency: AChE enzyme activity inhibition; outcome: AChE enzyme activity inhibition; further: nearly all actives have a fitted effect of over 55% in size; further: potency means the concentration at half of the fitted maximal effect
In short: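 Absorbance-based detection of thiocholine with DTNB served as the read-out. Recombinant human AChE was exposed to compound for 30 min at RT before a 10 min RT incubation with acetylthiocholine.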

[3] = target: Acetylcholinesterase (Homo sapiens) (UniProt P22303); test: Acetylcholinesterase (AChE) small molecule antagonists: fluorescence cell-based qHTS assay (AID 1347398); settings: Potency: AChE activity; outcome: AChE activity; further: nearly all actives have a fitted effect of over 50% in size; further: potency means the concentration at half of the fitted maximal effect
In short: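 Fluorimetric cell-based assay: intact SH-SY5Y cells, 30 min compound preincubation at 37 C, acetylthiocholine substrate with thiol probe Thiolite Green, 40 min RT development, fluorescence 490/520 nm.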

[4] = target: Acetylcholinesterase (Homo sapiens) (UniProt P22303); test: Acetylcholinesterase (AChE) small molecule antagonists: enzyme-based qHTS assay with human liver microsomes (AID 1347399); settings: Potency: qHTS inhibition; outcome: qHTS inhibition; further: nearly all actives have a fitted effect of over 60% in size
In short: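 Recombinant human AChE (50 mU/mL in the enzyme mix) and human liver microsomes (0.25 mg/mL final) were preincubated with compound and NADPH (0.25 mg/mL final) for 30 min at 37 C. Acetylthiocholine/DTNB was then added; thiocholine was read colorimetrically after 10 min at room temperature.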

| SMILES | Potency [1] | Potency [2] | Potency [3] | Potency [4] | outcome [1] | outcome [2] | outcome [3] | outcome [4] |
| --- | --- | --- | --- | --- | --- | --- | --- | --- |
| CC(=O)Nc1ccccc1 | inactive | inactive | inactive | inactive |  |  |  |  |
| O=C1c2ccccc2C(=O)c2c(O)c(O)cc(O)c21 | inactive | inactive | inactive | inactive |  |  |  |  |
| COC(C)COC(C)COC(C)CO (stereo not given) | inactive | inactive | inactive | inactive |  |  |  |  |
| CCOC(=O)COc1ccc2c(C)c(CCN(CC)CC)c(=O)oc2c1Cl | 13.8 µM (active) | 15.5 µM (active) | 6.92 µM (active) | inactive |  |  |  |  |
| CCC(=O)/C=C/C1C(C)=CCCC1(C)C (stereo not given) | inactive | inactive | inactive | inactive |  |  |  |  |
| CC(=O)Oc1cccc2c1C(=O)c1c(OC(C)=O)cc(C(=O)O)cc1C2=O | inactive | inactive | inactive | inactive |  |  |  |  |
| CC/C(=C\C(=N/O)C(N)=O)C(C)[N+](=O)[O-] (stereo not given) | inactive | inactive | inactive | inactive |  |  |  |  |
| Cc1cc(Cl)c(C)cc1Cl | inactive | inactive | inactive | inactive |  |  |  |  |
| CC/C=C\CCOC(=O)CCCCC | inactive | inactive | inactive | inactive |  |  |  |  |
| CCCC[O][Al]([O]CCCC)[O]CCCC | inactive | inactive | inactive | inactive |  |  |  |  |
| CCCOCCOCCOCCO | inactive | inactive | inactive | inactive |  |  |  |  |
| C=CC(=O)OCCOCCOCCOCCOC(=O)C=C | inactive | inactive | inactive | inactive |  |  |  |  |
| Cc1ccc2oc(CN(Cc3ccccc3)C(=O)Nc3c(F)cc(F)cc3F)c(-c3ccc(Cl)cc3)c2c1 | inactive | inactive | inactive | inactive |  |  |  |  |
| O=C(/C=C/c1ccccc1)OCCCc1ccccc1 | inactive | inactive | inactive | inactive |  |  |  |  |
| CCC(C)Nc1ccc(NC(C)CC)cc1 (stereo not given) | inactive | inactive | 40.7 µM (active) | inactive |  |  |  |  |
| CCC(C)c1nccnc1OC (stereo not given) | inactive | inactive | inactive | inactive |  |  |  |  |
| CCC(C)(C)C(=O)O[C@H]1C[C@@H](C)C=C2C=C[C@H](C)[C@H](CC[C@@H]3C[C@@H](O)CC(=O)O3)[C@H]21 | inactive | inactive | inactive | inactive |  |  |  |  |
| CC(C)C(C)(C)C(C)(C)C(C)(C)S | inactive | inactive | inactive | inactive |  |  |  |  |
| CCN1CCN(C(=O)N[C@@H](C(=O)N[C@@H]2C(=O)N3[C@@H]2SC(C)(C)[C@H]3C(=O)O)c2ccccc2)C(=O)C1=O | inactive | inactive | inactive | inactive |  |  |  |  |
| CC1CN(c2ccccc2)NC1=O (stereo not given) | inactive | inactive | inactive | inactive |  |  |  |  |

| SMILES | Potency [1] | Potency [2] | Potency [3] | Potency [4] | outcome [1] | outcome [2] | outcome [3] | outcome [4] |
| --- | --- | --- | --- | --- | --- | --- | --- | --- |
| Cc1ccccc1OCC(=O)O | inactive | inactive | inactive | inactive |  |  |  |  |
| CCCCOC(=O)[C@H](C)O | inactive | inactive | inactive | inactive |  |  |  |  |
| C=CCOC(=O)C(=C)C | inactive | inactive | inactive | inactive |  |  |  |  |
| O=c1c(-c2ccc(O)cc2)coc2cc(O)ccc12 | inactive | inactive | inactive | inactive |  |  |  |  |
| NC(=O)c1cccnc1 | inactive | inactive | inactive | inactive |  |  |  |  |
| CCOC(=O)N1CCC(n2c(=O)[nH]c3cc(Cl)ccc32)CC1 | inactive | inactive | inactive | inactive |  |  |  |  |
| CC(=O)c1ccc(S(=O)(=O)NC(=O)NC2CCCCC2)cc1 | inactive | inactive | inactive | inactive |  |  |  |  |
| C=CC(=O)OCC(CO)(COC(=O)C=C)COC(=O)C=C | inactive | inactive | inactive | inactive |  |  |  |  |
| CC(C)(C)c1cc(Cc2cc(C(C)(C)C)c(O)c(C(C)(C)C)c2)cc(C(C)(C)C)c1O | inactive | inactive | inactive | inactive |  |  |  |  |
| C=CCCCCCC | inactive | inactive | inactive | inactive |  |  |  |  |
| CC(CCC(=O)O)C(=O)O (stereo not given) | inactive | inactive | inactive | inactive |  |  |  |  |
| CCC(C)C=O (stereo not given) | inactive | inactive | inactive | inactive |  |  |  |  |
| COC(c1ccccc1)(c1ccccc1)[C@H](Oc1nc(C)cc(C)n1)C(=O)O | inactive | inactive | inactive | inactive |  |  |  |  |
| CCCCC(CC)COC(=O)CC(C(=O)OCC(CC)CCCC)S(=O)(=O)O (stereo not given) | inactive | inactive | inactive | inactive |  |  |  |  |
| COCCOCCOCCOC | inactive | inactive | inactive | inactive |  |  |  |  |
| CCOc1ccc(NC(=O)CC(C)O)cc1 (stereo not given) | inactive | inactive | inactive | inactive |  |  |  |  |
| O=CCCCC=O | inactive | inactive | inactive | inactive |  |  |  |  |
| BrCc1cccc(Oc2ccccc2)c1 | inactive | inactive | inactive | inactive |  |  |  |  |
| CCOC(=O)CN1CCCC1=O | inactive | inactive | inactive | inactive |  |  |  |  |
| CCCCCCCCS(=O)(=O)O | inactive | inactive | inactive | inactive |  |  |  |  |

| SMILES | Potency [1] | Potency [2] | Potency [3] | Potency [4] | outcome [1] | outcome [2] | outcome [3] | outcome [4] |
| --- | --- | --- | --- | --- | --- | --- | --- | --- |
| ON=C1CCCCC1 | inactive | inactive | inactive | inactive |  |  |  |  |
| C[Si](C)(C)O[Si](C)(C)C | inactive | inactive | 35.4 µM (active) and inactive | inactive |  |  |  |  |
| CNCCCCOc1ccccc1Cc1ccccc1 | inactive | inactive | inactive | inactive |  |  |  |  |
| C=Cc1ccc(C(C)(C)C)cc1 | inactive | inactive | inactive | inactive |  |  |  |  |
| CC(C)(C)c1cc(/C=C2\SC(=N)NC2=O)cc(C(C)(C)C)c1O |  |  |  |  | inactive | inactive | inactive | inactive |
| CC(CN1CC(=O)NC(=O)C1)N1CC(=O)NC(=O)C1 (stereo not given) | inactive | inactive | inactive | inactive |  |  |  |  |
| CC(C)(C)c1cc(CCC(=O)OCC(COC(=O)CCc2cc(C(C)(C)C)c(O)c(C(C)(C)C)c2)(COC(=O)CCc2cc(C(C)(C)C)c(O)c(C(C)(C)C)c2)COC(=O)CCc2cc(C(C)(C)C)c(O)c(C(C)(C)C)c2)cc(C(C)(C)C)c1O | inactive | inactive | inactive | inactive |  |  |  |  |
| CCC(=O)OC | inactive | inactive | inactive | inactive |  |  |  |  |
| CC(=O)Nc1cccc(O)c1 | inactive | inactive | inactive | inactive |  |  |  |  |
| Cc1ccc(O)c(-n2nc3ccccc3n2)c1 | inactive | inactive | inactive | inactive |  |  |  |  |
| O=C(O)CONC(=O)c1ccccc1 | inactive | inactive | inactive | inactive |  |  |  |  |
| COC(=O)Nc1nc2ccc(S(=O)c3ccccc3)cc2[nH]1 (stereo not given) | inactive | inactive | inactive | inactive |  |  |  |  |
| CC(C)(C)N | inactive | inactive | inactive | inactive |  |  |  |  |
| CC(Cl)C(Cl)Cl (stereo not given) | inactive | inactive | inactive | inactive |  |  |  |  |
| O=C(O)CCS | inactive | inactive | inactive | inactive |  |  |  |  |
| CCOC(=O)COc1ccc(C)cc1 | inactive | inactive | inactive | inactive |  |  |  |  |
| CCCC(=O)O[C@]1(C(=O)CO)CC[C@H]2[C@@H]3CCC4=CC(=O)CC[C@]4(C)[C@H]3[C@@H](O)C[C@@]21C | inactive | inactive | inactive | inactive |  |  |  |  |
| O=C1NC2NC(=O)NC2N1 (stereo not given) | inactive | inactive | inactive | inactive |  |  |  |  |
| CN(C)CCCN | inactive | inactive | inactive | inactive |  |  |  |  |
| CC(C)C(=O)c1ccccc1 | inactive | inactive | inactive | inactive |  |  |  |  |
